D2 ag-1 = activates the human D2 dopamine receptor | P14416 | HEK293 T-REx D2 cells, calcium flux agonist mode | activation, % at 2 µM | actives 0.53% (n = 340,000);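 active = activation over 3 SD above normal in the single-dose calcium agonist read, cut at about 30% in these data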; also: 0% is about no effect
Target sequence (P14416 whole entry, looked up): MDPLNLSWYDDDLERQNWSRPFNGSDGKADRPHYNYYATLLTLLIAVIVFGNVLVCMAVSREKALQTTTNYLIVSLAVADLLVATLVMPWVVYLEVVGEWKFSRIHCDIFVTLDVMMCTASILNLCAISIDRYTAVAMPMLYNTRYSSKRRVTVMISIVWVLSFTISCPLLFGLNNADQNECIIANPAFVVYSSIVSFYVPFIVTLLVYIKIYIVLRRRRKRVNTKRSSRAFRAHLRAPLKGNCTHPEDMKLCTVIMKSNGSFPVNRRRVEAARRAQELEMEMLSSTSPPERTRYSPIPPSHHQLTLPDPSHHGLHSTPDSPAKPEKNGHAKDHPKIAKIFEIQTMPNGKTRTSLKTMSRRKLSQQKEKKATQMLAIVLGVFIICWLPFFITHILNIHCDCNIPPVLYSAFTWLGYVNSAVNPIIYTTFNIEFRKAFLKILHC
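Tetracycline-induced HEK293 Trex cells with D2 receptor force-coupled to calcium signaling, plated overnight at 30 C and loaded with no-wash calcium dye. Calcium flux read kinetically for 180 s after compound addition; responses flag agonists.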
D2 ag-2 = activates the human D2 dopamine receptor; AID 624465; activation, % (test concentration not listed); DiscoveRx PathHunter D2 beta-arrestin, luminescence, 90 min; 100% = 57 uM dopamine signal; actives 0.084% (n = 360,000); in the data active = activation above about 40%; inconclusive = between about 15% and that limit
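Agonist mode: compounds alone added to overnight-plated D2 PathHunter cells for 90 min at 37 C, with 57 uM final dopamine (EC100) defining full response. Beta-arrestin recruitment detected by chemiluminescent reagent, read after 1 h at ambient temperature.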
D2 PAM-1 = positive allosteric modulators of human D2 dopamine receptor | potentiation, % at 10 µM | HEK293 T-REx D2, calcium flux, EC20 dopamine potentiation | P14416 | actives 0.34% (n = 340,000) | AID 485347;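 active = potentiation over 3 SD above the plate norm, cut at about 30% in these data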; also: 0% is about no effect
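Potentiation of an EC20 dopamine calcium response is measured in a force-coupled, tetracycline-inducible Hek293 Trex D2 line. Compound-only kinetic reads over 180 s flag agonists before dopamine addition.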
D2 antagonist = antagonizes the human D2 dopamine receptor; AID 485344; actives 2% (n = 340,000); HEK293 TREx D2 cells, calcium flux, dopamine EC80; P14416; inhibition, % at 10 µM; in the data active = inhibition above about 30%; inactive = below that, where a call was filed; also: 0% is about no effect
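Tetracycline-induced HEK293 TREx cells expressing D2 receptor forced-coupled to calcium signalling, loaded with no-wash calcium dye. Compounds added and calcium flux read 180 s, then dopamine added at EC80 and read a further 180 s.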
D2 PAM-2 = positive allosteric modulators of human D2 dopamine receptor | P14416 | DiscoveRx D2 beta-arrestin cells, luminescence, 90 min; 100% = 57 uM dopamine signal | AID 624464 | actives 0.23% (n = 360,000) | potentiation, % (no concentration beside the values); in the data active = potentiation above about 50%; inconclusive = mostly about 30% to 49%
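PathHunter beta-arrestin assay in DiscoveRx D2 cells. Compounds were added with an EC20 of dopamine (50 nM final) for 90 min at 37 deg C. Luminescence was read 1 h after detection reagent, with 57 uM dopamine as the EC100 control.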
* marks the source's active call; other numbers are inactive results; ? = inconclusive; . = no result given; ! = not confirmed by another sample. Sampled rows, rich in hits. Any-hit rate of the full collection: about 2.4%.

SMILES	D2 ag-1	D2 ag-2	D2 PAM-1	D2 antagonist	D2 PAM-2
O=[N+]([O-])c1cc([N+](=O)[O-])c(Oc2cccnc2Br)cc1NN1CCCCC1	0	1	-4	35*	4
Cc1ccc(Nc2nc(-c3cccs3)cs2)nc1	2	-6	0	-18	0
CC(=O)OCCNc1nc(-c2ccccc2)nc2ccccc12	1	-6	-1	38*	0
C/C(Cn1nnc([N+](=O)[O-])n1)=N\NC(=O)c1ccccc1O	0	?	-4	-1	5
O=C1c2ccccc2NC(c2ccccc2)N1NS(=O)(=O)c1ccccc1 (centres undefined)	0	0	-1	-15	-10
COc1ccc(CC(=O)NCC(=O)Nc2ccccc2Br)cc1	1	-3	-2	1	-4
O=C(NC1CCCCC1)[C@H](O)[C@@H](O)C(=O)NC1CCCCC1	0	-1	-6	49*	-1
Cc1c(C)n(CCN(C)C)c2ccc(C(=O)OCCN(C)C)cc12	-2	-2	-4	-17	-14
O=C1S/C(=C\c2ccc(Cl)cc2)C(=O)N1CCn1cnnn1	1	-5	38*	-1	-7
COc1ccc(S(=O)(=O)/N=C2/C=CC(=O)C(C)=C2C)cc1	0	11	16	-2	10
COc1ccccc1N1CCN(C2CCCN(C(=O)c3csc(C)n3)C2)CC1 (centres undefined)	0	-6	10	3	-30
O=C(CN1CCC(NC(=O)C2CCCCC2)CC1)NCc1ccco1	.	-1	.	.	-34
COc1cc(CN2CCN(C(c3ccccc3)c3ccccc3)CC2)cc(OC)c1OC	-2	3	-19	17	-7
CC1CCCCN1S(=O)(=O)c1ccc(C(=O)Nc2sccc2C(N)=O)cc1 (centres undefined)	0	4	-16	31*	-2
COc1ccc2oc(C)c(C(=O)c3ccc([N+](=O)[O-])cc3)c2c1	19	?	14	-2	84*
O=C1CCCN1CCCNS(=O)(=O)c1cccc(F)c1	0	-2	5	15	-5
N/C(=N\OC(=O)c1ccccc1Cl)c1cccc([N+](=O)[O-])c1	0	60*	-6	-6	25
COc1ccccc1CCN1CCCC(CN(C)C(=O)c2ccoc2)C1 (centres undefined)	0	-2	-11	42*	-27
CN1CCN(C(=O)C2CCN(c3ncnc4c3nc3n4CCCCC3)CC2)CC1	0	-1	7	-2	-8
COc1ccc([N+](=O)[O-])cc1NC(=O)CC(c1ccccc1)c1ccccc1	.	-3	.	.	0
CCOC(=O)c1c(-c2ccccc2)oc2ccc(O)cc12	2	-1	-9	11	1
O=C(CCCc1ccccc1)Nc1ccnn1C1CCN(Cc2ccc(Cl)cc2)CC1	0	-1	-23	35*	-20
COc1ccc(C(=O)NC2CC3CCCC(C2)N3Cc2ccccc2)cc1OC (centres undefined)	0	-5	-31	82*	-5
CCCCOC(=O)c1ccc(NC(=O)CN2C(=O)NC3(CCCCCC3)C2=O)cc1	1	-2	5	2	-1
O=C1CCCC/C1=C/Nc1cccc(C(F)(F)F)c1	0	-2	0	34*	-3
SMILES	D2 ag-1	D2 ag-2	D2 PAM-1	D2 antagonist	D2 PAM-2
Cc1ccc(NCc2ccccc2O)cc1	1	1	-6	-17	-16
O=C(C[n+]1ccccc1)N/N=C/c1cc(Br)cc(Br)c1O	2	-7	-32	32*	-31
O=C(COC(=O)/C=C/c1cccc(C(F)(F)F)c1)NCc1ccccc1	1	-4	12	33*	5
COC(=O)c1cc(S(=O)(=O)n2nc(C)c(Br)c2C)c(Cl)cc1Cl	-1	-2	4	-10	54*
O=C(Nc1ccccc1N1CCOCC1)c1ccccc1NS(=O)(=O)c1ccc(F)c(F)c1	2	0	6	-3	-14
COc1ccc2nc(Nc3sc4c(c3C(N)=O)CCCC4)sc2c1	2	?	-7	14	55*
Cn1nc(C(F)(F)F)c(C#N)c1N1CCN(c2cccc(C(F)(F)F)c2)CC1	1	-3	-19	43*	-29
CCN(CC)c1ccc(/C=C(\C#N)c2nc(-c3cccs3)c(NC(C)=O)s2)cc1	33*	.	-3	6	.
CCCCNC(=S)NNC(=O)c1ccco1	0	-2	46*	4	-13
CCC(C)N1CC23C=CC(O2)C(C(=O)OC)C3C1=O (centres undefined)	6	-2	-1	31*	-1
O=C(CSc1nc2c(cnn2-c2cccc(Cl)c2)c(=O)[nH]1)NCC1CCCO1 (centres undefined)	0	8	4	39*	1
CC(=O)Nc1ccc(NC(=O)C2CCCN(S(=O)(=O)c3ccc(-n4cnnn4)cc3)C2)cc1 (centres undefined)	5	-6	.	12	2
COc1ccc(CNc2nc(NCc3ccc(OC)cc3)n(C(=O)c3ccccc3[N+](=O)[O-])n2)cc1	1	-3	10	31*	-1
O=C(NNC(=O)C1CCN(S(=O)(=O)c2cccc(C(F)(F)F)c2)CC1)C1CC1	0	1	-3	4	3
COc1cc(/C=C/C(=O)OCC(=O)Nc2ccc(C)cc2[N+](=O)[O-])ccc1O	1	-4	9	-28	-6
CCC(Sc1nnc(-c2ccco2)n1C)C(=O)Nc1nnc(C)s1 (centres undefined)	0	-3	4	-12	-6
COc1ccc(OC)c(NC(=O)CCN2CCN(c3ccccc3F)CC2)c1	-1	?	18	-12	1
Cc1ccc2occ(C(=O)c3ccco3)c(=O)c2c1	-1	-1	2	39*	-2
CCc1ccc(NC(=O)c2ccc3c(=O)n4c(nc3c2)CCCCC4)cc1	0	5	-1	18	-10
Cc1cccc(CN2CCc3c([nH]c4ccccc34)C2)c1	1	-6	-23	56*	-11
Cn1nnc(NC(=O)CSc2nnnn2-c2ccc(F)cc2)n1	.	0	.	.	-3
Cc1ccc2nc3ccc(N4CCCC4)nn3c(=O)c2c1	-1	-2	-7	5	-13
Cc1cc(NC(=O)CCc2ccc(-c3ccccc3)o2)no1	0	-6	-16	33*	-19
CCCn1c(SCC(=O)NCc2ccco2)nnc1C(C)C	0	-2	-7	47*	1
Cc1noc(C)c1S(=O)(=O)N1CCC(C(=O)Nc2ccccn2)CC1	0	-2	34*	3	15
O=C(Cc1ccc(F)cc1)N(c1ccccc1)C1C=CS(=O)(=O)C1 (centres undefined)	0	-4	2	-12	1
Cc1cccc(/C(N)=N/OC(=O)c2ccc(F)cc2)c1	0	13	-6	2	-19
